Assay outcomes (PubChem)
A selection: hits, their analogues and other compounds. The true share with any hit is near 9.4%.
ELG1 repair inh = inhibitors of ELG1-dependent DNA repair in HEK293T cells; HEK293T ELG1-luciferase reporter, luminescence, 16 h; DNA damage induced by 5-fluorouridine; Potency, µM (titrated, usually from 46.1 µM), for inactives: at the highest dose activity change, negative = inhibition, most hits filed as inhibitors; 330,000 compounds, 2.3% hits; AID 504467; also: % is scaled to controls: 0 for no effect and ±100 for the full control effect; nearly all actives have a fitted effect of over 55% in size
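Reporter activity after DNA damage by 5-fluorouridine is monitored. Compound-treated cells incubate 16 hr at 37 °C, then ONE-Glo is added for 30 min before luminescence reading.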
ELG1 genotoxic = genotoxicity induction in ELG1-luciferase HEK293T cells | 330,000 compounds, 1.3% hits | Potency, µM (top dose mostly 46 µM), without a hit: at the highest dose activity change, positive = activation, actives largely listed as activators | HEK293T ELG1-luciferase reporter, luminescence, 16 h; also: % of control where 0% means no effect; nearly all actives have a fitted effect of over 60% in size
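Step 1: seed 2,000 HEK293T ELG1-luciferase cells per well. Step 2: add compound or DMSO, incubate 16 hr at 37 °C. Step 3: ONE-Glo, 30 min at room temperature, read luminescence.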
NPC1 promoter act = activates the NPC1 promoter. 320,000 compounds, 2.4% hits. Potency, µM (top dose mostly 9.22 µM), inactives show at the top dose activation, actives largely listed as activators. Huh7 NPC1 promoter luciferase reporter, 24 h; also: % of control where 0% means no effect; nearly all actives have a fitted effect of over 60% in size
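Stably transfected Huh7 (NPC1 promoter→luciferase), 1500 cells/well in Opti-MEM + 10% FBS, 2 h settle, then compound 24 h at 37 °C. Luminescence after 10 min with Amplite reagent.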
FLuc modulator = counter-screen for miR-21 project: firefly luciferase inhibitors or activators; 360,000 compounds, 6.9% hits; purified FLuc, Km substrates, luminescence inhibition; Potency, µM (series often up to 57.5 µM), inactives show top-dose activity change, negative = inhibition, hits mostly inhibitors;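 also: plate controls were vehicle for no effect and reference inhibitor for full effect; nearly all actives have a fitted effect of over 55% in size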
Target sequence (P08659 whole entry, looked up): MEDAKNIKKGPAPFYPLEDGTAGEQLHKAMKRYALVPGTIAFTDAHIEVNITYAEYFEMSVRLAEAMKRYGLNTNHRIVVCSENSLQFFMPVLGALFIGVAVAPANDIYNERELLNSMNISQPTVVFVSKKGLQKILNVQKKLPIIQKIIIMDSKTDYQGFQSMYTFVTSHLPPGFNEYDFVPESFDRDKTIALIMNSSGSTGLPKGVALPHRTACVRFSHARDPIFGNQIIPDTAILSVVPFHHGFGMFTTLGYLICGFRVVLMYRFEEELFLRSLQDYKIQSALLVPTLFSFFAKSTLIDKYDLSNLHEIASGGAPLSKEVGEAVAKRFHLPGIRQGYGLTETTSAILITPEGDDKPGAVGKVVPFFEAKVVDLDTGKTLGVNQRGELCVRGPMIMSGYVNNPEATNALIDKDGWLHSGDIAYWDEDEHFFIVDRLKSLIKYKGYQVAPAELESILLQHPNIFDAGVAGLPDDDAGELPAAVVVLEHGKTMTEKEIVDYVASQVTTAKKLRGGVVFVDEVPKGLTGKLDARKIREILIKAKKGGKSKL
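Purified P. pyralis luciferase (10nM final) with 10uM D-luciferin and 10uM ATP (Km levels) in 50mM Tris acetate pH 7.5, 10mM Mg acetate, 0.01% Tween-20, 0.05% BSA; qHTS 6-point titration, ~60 µM downward; luminescence read.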
SMN2 splice enh = increases expression of the SMN2 splice variant | Potency, µM (top dose mostly 46.1 µM), for the others: top-dose activity change, positive = activation, usual class: activators | HEK293 SMN2-luciferase splicing reporter, luminescence, 30-36 h | 210,000 compounds, 2.8% hits | AID 1458; also: % of control where 0% means no effect; nearly all actives have a fitted effect of over 55% in size
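HEK293 cells carry an SMN2 minigene-luciferase reporter in which exon 7 inclusion puts luciferase in frame. Cells were seeded at 2000 cells/well, attached for 10-12 hours, then exposed to compounds for 30-36 hours at 37C before ONE-Glo luminescence.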
Rab9 promoter act = activators of Rab9 promoter; Huh7 Rab9 promoter-luciferase reporter, luminescence, 24 h; Potency, µM (top dose mostly 9.22 µM), without a hit: top-dose activation, negative = inhibition, actives largely listed as activators; 320,000 compounds, 2.8% hits; also: % of control where 0% means no effect; nearly all actives have a fitted effect of over 60% in size
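Huh7 cells stably carrying Rab9 promoter–luciferase reporter, plated 1500 cells/well, compound added after 2 h and incubated 24 h at 37 °C; luciferase luminescence then read after 10 min with detection reagent.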
Numbers without * were called inactive; [ ] = remark or other dose. Calls follow the shape of the dose curve; as a rule, active = well fitted curve in the direction sought with a large enough effect; inconclusive = small, poorly fitted or top-dose-only effect, or another doubt; inactive = no such curve, though single readings can be large; an effect the other way counts as inactive or inconclusive. Potency is read from the fitted curve at half-maximal effect.

CC(=O)Nc1sc(N/N=C/c2ccc(C)cc2)nc1-c1ccc(C)cc1 was read as ELG1 repair inh 0%, ELG1 genotoxic 10%, NPC1 promoter act 7%, FLuc modulator 8.5µM* and Rab9 promoter act 4%.
Screening CCN(c1cc(C)cc(C)c1)S(=O)(=O)c1nnc(NC(=O)c2cccc(F)c2)s1 returned FLuc modulator -4%.
`CCOC(=O)c1ccc(NC(=O)c2nn(CC)cc2Br)cc1` gave ELG1 repair inh inconclusive, ELG1 genotoxic inconclusive, NPC1 promoter act inconclusive, FLuc modulator 11µM*, SMN2 splice enh inconclusive and Rab9 promoter act inconclusive.
Screening CN1CCN(CCCNN)CC1 returned SMN2 splice enh -1%[9.22 µM].
Screening COC(=O)C1CCN(C(=O)CSc2nc3ccc(OC)cc3[nH]2)CC1 returned ELG1 repair inh 0%, ELG1 genotoxic 5%, NPC1 promoter act 15%, FLuc modulator 0%, SMN2 splice enh 11% and Rab9 promoter act -2%.
For CCOc1ccc2nc(NC(=S)NCc3ccccc3)sc2c1 the results were ELG1 repair inh inconclusive, ELG1 genotoxic 14%, NPC1 promoter act 9%, FLuc modulator -13%, SMN2 splice enh -8% and Rab9 promoter act 12%.
Screening CCCCC/C=C\C/C=C\C/C=C\CCCCCCC(=O)O[C@H](COCCCCCCCCCCCCCCCC)COP(=O)([O-])OCC[N+](C)(C)C returned SMN2 splice enh 1%.
For CCOC(=O)c1cnc(-n2nc(C)cc2C)nc1N(C)C the results were ELG1 repair inh inconclusive, ELG1 genotoxic inconclusive, NPC1 promoter act inconclusive, FLuc modulator 5.4µM*, SMN2 splice enh inconclusive and Rab9 promoter act 4.5µM*.
For NCCN1C(=O)c2ccccc2[C@@]1(O)c1ccc(Cl)cc1 the results were SMN2 splice enh -9%[9.22 µM].
For CCn1c(SCC(=O)Nc2cccc(Cl)c2)nnc1-c1nonc1NC(C)=O the results were FLuc modulator -7%.
COc1cc(/C=c2\sc3nc(-c4ccncc4)nn3c2=O)ccc1OC(C)=O was read as ELG1 repair inh 17%, ELG1 genotoxic 4%, NPC1 promoter act 0%, FLuc modulator 2.7µM*, SMN2 splice enh 12% and Rab9 promoter act -3%.
Screening CCCOc1ccc(/C=N/NC(=O)CSCc2ccc([N+](=O)[O-])cc2)cc1OCC returned ELG1 repair inh 23µM*, ELG1 genotoxic -7%, NPC1 promoter act -3%, FLuc modulator 3%, SMN2 splice enh -14% and Rab9 promoter act -1%.
For CCc1ccc(-c2cc(C(=O)N3N=C(C(F)F)CC3(O)C(F)F)c3ccccc3n2)cc1 (centres undefined) the results were ELG1 repair inh inconclusive, ELG1 genotoxic 0%, NPC1 promoter act 21%, FLuc modulator 5.4µM*, SMN2 splice enh 9% and Rab9 promoter act 28%.
`O=S(=O)(c1ccc2[nH]c3c(c2c1)CCCCC3)N1CCN(c2cccc(Cl)c2)CC1` gave FLuc modulator 0%.
Cc1ccc(Sc2cnc3ccccc3n2)cc1 was read as ELG1 repair inh inconclusive, ELG1 genotoxic 2.6µM*, NPC1 promoter act inconclusive, FLuc modulator 6.7µM*, SMN2 splice enh inconclusive and Rab9 promoter act 3.5µM*.
For O=C(Nc1nc2ccc(S(=O)(=O)N3CCCC3)cc2s1)c1ccccn1 the results were ELG1 repair inh 21µM*, ELG1 genotoxic -7%, NPC1 promoter act 26%, FLuc modulator inconclusive, SMN2 splice enh -22% and Rab9 promoter act inconclusive.
`Cc1cc(C)nc(NC(=O)c2ccc3c(c2)OCO3)c1` gave ELG1 repair inh inconclusive, ELG1 genotoxic 14%, NPC1 promoter act 18%, FLuc modulator 17µM*, SMN2 splice enh 7% and Rab9 promoter act 17%.
For CCCCOC(=O)Nc1ccc(N(C)C)cc1 the results were ELG1 repair inh inconclusive, ELG1 genotoxic 9.2µM*, NPC1 promoter act 4µM*, FLuc modulator 3µM*, SMN2 splice enh 11µM* and Rab9 promoter act 2.8µM*.
CN(CC(=O)Nc1ccccc1Br)C(=O)CCC1CCCC1 was read as ELG1 repair inh inconclusive, ELG1 genotoxic inconclusive, NPC1 promoter act inconclusive, FLuc modulator 19µM* and Rab9 promoter act inconclusive.
Screening Oc1cc(Br)ccc1C=Nc1ccc(N2CCCCC2)cc1 returned ELG1 repair inh inconclusive, ELG1 genotoxic -6%, NPC1 promoter act 1%, FLuc modulator 1.2µM* and Rab9 promoter act 26%.
